Laboratory results from PubChem BioAssay AID1159580 (chemical genetic matrix, 2015).
Out of some 5,500 compounds screened, about 2,000 (36%) were called active. Roughly 18% stayed inconclusive and do not appear here. This is one part of the list. A number with no mark means an inactive call. No stated cut-off is given here; in the data, active means normalized growth mostly below about 0.91 (no sharp cut-off); inconclusive means no clear call, values can overlap the other calls; inactive means mostly above about 0.92.

Test: chemical genetic growth profiling, strain panel (AID 1159580);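 further: tested at 20 µM; growth read once vehicle control cultures reached saturation at 30 °C; 1 = growth at the plate median or of vehicle wells; lower values mean less growth of the strain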
Conditions: S. cerevisiae deletion strains, growth OD
[1] = locus YAL040C, strain CLN3, hits give low values
[2] = locus YCL061C, strain MRC1 (second series), hits give low values
[3] = locus YDR150W, strain NUM1, hits give low values
[4] = locus YDR363W, strain ESC2, hits give low values
[5] = locus YER002W, strain NOP16, hits give low values
[6] = locus YMR307W, strain GAS1, hits give low values
[7] = locus YNL153C, strain GIM3, hits give low values
[8] = locus YNL175C, strain NOP13, hits give low values
[9] = locus YNL197C, strain WHI3, hits give low values
[10] = locus YNL224C, strain SQS1, hits give low values
[11] = locus YOR083W, strain WHI5 (second series), hits give low values
[12] = locus YGR078C, strain PAC10, hits give low values
[13] = locus YGR229C, strain SMI1, hits give low values

Row | SMILES | normalized growth [1] | normalized growth [2] | normalized growth [3] | normalized growth [4] | normalized growth [5] | normalized growth [6] | normalized growth [7] | normalized growth [8] | normalized growth [9] | normalized growth [10] | normalized growth [11] | normalized growth (locus YPL055C, strain LGE1, hits give low values) | normalized growth [12] | normalized growth [13] | normalized growth (locus YNL128W, strain TEP1, hits give low values) | normalized growth (locus YNL322C, strain KRE1, hits give low values)
1 | CN(C(=O)Cc1ccc(Cl)c(Cl)c1)C(CN1CCCC1)c1cccc(OCC(=O)O)c1 (stereo not given) | 0.998 | 0.995 | 1 | 0.961 | 0.992 | 0.989 | 1.01 | 0.995 | 0.997 | 0.99 | 0.999 | 1.01 | – | – | – | –
2 | CC(Cc1ccc(OCC(=O)O)cc1)NCC(O)c1cccc(Cl)c1 (stereo not given) | 0.97 | – | 0.182 (active) | – | 1.01 | – | – | 0.984 | 0.979 | 0.99 | 0.977 | – | 1.01 | 1.02 | 1.02 | –
3 | C[C@H](Cc1ccc2c(c1)OC(C(=O)O)(C(=O)O)O2)NC[C@H](O)c1cccc(Cl)c1 | 1.02 | 1.01 | – | 0.998 | 0.992 | 1.02 | 0.967 | 1 | 0.987 | 1 | 0.985 | – | 1.01 | 1.01 | – | 1
